# Test results from the supplement of paper PMC3334620.
# Over roughly 33,000 sequences, “E-score (-0.5 to 0.5)” has its median near -0.04; the highest 2% begin near 0.36. The sample holds the highest values, similar sequences and a random draw of the others, so the mix is not that of the screen.
# Target: T1, Hmlalpha2 (UniProt P0CY09)
# T1 sequence: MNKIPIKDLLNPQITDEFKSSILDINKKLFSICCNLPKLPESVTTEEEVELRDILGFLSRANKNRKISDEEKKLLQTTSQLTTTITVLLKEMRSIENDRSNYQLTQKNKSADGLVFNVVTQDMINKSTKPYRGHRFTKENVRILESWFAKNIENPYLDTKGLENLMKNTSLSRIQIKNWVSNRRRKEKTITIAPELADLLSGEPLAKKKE
# Assay: PBM E-score (8-mer binding enrichment) (E-score (-0.5 to 0.5)); higher = stronger / more preferred TF binding
# Settings: protein concentration: 200 nM; construct: GST-full length
# Protocol: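 Universal 'all 10-mer' protein binding microarrays (Agilent AMADID 015681) probed with GST-tagged S. cerevisiae TFs (full-length or DBD) made by in vitro transcription/translation (PURExpress), about 100-200 nM. Bound TF was detected with fluorescent anti-GST. Each ungapped 8-mer (which stands for itself and its reverse complement) is scored by the PBM enrichment score (E-score), a modified Wilcoxon-Mann-Whitney statistic from -0.5 to +0.5, computed with the Universal PBM Analysis Suite. Scale: above 0.35 generally sequence-specific binding.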
row,Sequence,PBM E-score
1,CAGTTTGC,-0.118
2,CCGATCAA,-0.0314
3,AGTTACAC,0.426
4,AGGAAACC,-0.0996
5,ACATGAAT,0.371
6,GAATTATA,0.113
7,CTGTGTAA,0.483
8,CGAGTGGA,-0.137
9,GGGTGTTA,0.195
10,ATGGCAAG,-0.153
11,CACAGGTC,-0.101
12,ACTTTGAC,0.231
13,ACATACAA,0.325
14,ACTTGTAC,0.12
15,GACTGACC,-0.192
16,CCTTTACG,0.223
17,ACCATGCT,0.0386
18,ACTTGTTA,0.259
19,CGTGTCGC,0.214
20,AACTACAG,0.0948
21,CACATGTA,0.416
22,TAAGTCGA,-0.0631
23,TCTAAACA,0.228
24,ACACGACG,0.42
25,CTCCTCGC,-0.164

row,Sequence,PBM E-score
1,ATGCGTAG,0.214
2,GTATAATA,0.368
3,ACACATAG,0.282
4,ATCTTTCA,0.0227
5,GCCAAGAC,-0.161
6,GCGCGAAA,0.189
7,CGTAACAA,0.228
8,GTGTTATA,0.444
9,CATTACCC,-0.00064
10,AATTAGAA,0.0299
11,ATGTATAG,0.362
12,ACGCGTTA,0.342
13,ACCAACAA,0.198
14,CGAATACG,0.259
15,ATTGTAAC,0.221
16,AGCATAGG,-0.178
17,ATGAAGAC,0.028
18,AAGTTAAT,0.187
19,ATGCCTAC,-0.224
20,ATCTCACC,-0.126
21,AACTGCGT,0.257
22,AGCCTCCT,-0.16
23,CATGTGAA,0.318
24,TATCTGGA,-0.16
25,ACTGTCGC,-0.165

row,Sequence,PBM E-score
1,GAAATAGC,-0.0263
2,AATACATA,0.444
3,AGCAAACG,-0.0759
4,TAACTCGA,0.277
5,ATTACAGG,0.352
6,GAAAGTTC,-0.218
7,AATCCGTG,-0.129
8,ATACATAG,0.415
9,CTGTAAAC,0.31
10,ACCGCTGG,-0.228
11,CCTTTACC,-0.204
12,AGGTCTGG,-0.101
13,ATTACGAA,0.289
14,ACACATGT,0.394
15,CAAAATTC,0.15
16,CCACACAG,-0.0322
17,CTTCATTC,-0.149
18,GCGTATAC,0.371
19,ACGTAGAT,0.267
20,CTAAACAA,0.0668
21,CGGAGCTA,-0.0643
22,AAGTTTCC,0.0351
23,AACCTCGA,-0.0213
24,AAATGCTG,0.229
25,CTATGTTA,0.414

row,Sequence,PBM E-score
1,CTAATGTA,0.262
2,CTGCACAC,0.0406
3,ACATGAAC,0.366
4,ATGCGTTC,0.122
5,CATACCCA,0.182
6,ATTTACAA,0.453
7,ACTAACAC,0.293
8,ATTACAAA,0.414
9,ATACACAG,0.408
10,CCTGTAGA,0.0876
11,CGTGTAGA,0.482
12,GCCTGTAA,0.254
13,ACAGTAAG,0.064
14,CCTACTCG,-0.202
15,CAATTACC,0.0295
16,GGCTTAAA,-0.0594
17,GTTGTAAA,0.385
18,CGGAGGCC,-0.334
19,GTTGCACA,0.0871
20,ACTTTCGG,-0.0932
21,GGCAAAGA,-0.0294
22,GAGGGAAC,-0.165
23,CACGCGTC,0.174
24,ATACACGC,0.449
25,ATTTACTC,0.301

row,Sequence,PBM E-score
1,GGTCCCTA,-0.0695
2,ACGCGATA,0.324
3,ATACTATC,0.0717
4,AAGTAGGC,-0.0798
5,TCTGTAAA,0.278
6,CCTGTAAG,-0.00273
7,CCATGGTA,0.00138
8,GTACATAA,0.377
9,CTGCCTTA,-0.206
10,GGAATACA,0.431
11,GGTCCGGA,-0.0474
12,ACTACACT,0.253
13,ATGTTACA,0.401
14,AACAACAA,0.306
15,GCCGCGGC,-0.242
16,ACTGCAGG,-0.11
17,ATTGTACG,0.123
18,ACGTAAAA,0.388
19,CGTTTACC,0.0999
20,TAATTATA,0.245
21,GTTAAACA,0.375
22,CCCTTTAG,-0.261
23,GTAATACA,0.397
24,AACCATGT,0.368
25,AGATGTTG,-0.0256

row,Sequence,PBM E-score
1,ATCTCGTA,0.191
2,ATGTAGTC,0.37
3,ACGCTACG,0.0651
4,AATCAACA,0.37
5,CTTGTGTA,0.41
6,ATGGTGAA,-0.0612
7,GTCGCCAC,-0.316
8,AAGTAAAC,0.283
9,GGAGGCTA,-0.325
10,AAATGTAA,0.394
11,AATACGTA,0.317
12,ACGATGTG,0.19
13,AATACACT,0.326
14,ACAATTCT,0.156
15,GAATACAC,0.451
16,GAGGCAGA,-0.265
17,ACGGCCAC,-0.128
18,ACGTGTGG,0.136
19,ATTGGTAG,0.0446
20,ACACGGTA,0.366
21,CTTGTAAA,0.452
22,AGATGTTA,0.201
23,TACGCGTA,0.409
24,CGTTTAAG,-0.102
25,ACCAGGAC,0.0306

row,Sequence,PBM E-score
1,ATAGTGGC,-0.192
2,CCGTGTAG,0.452
3,CGGATATC,-0.0199
4,AAACATCC,0.17
5,AGGTGTTG,-0.053
6,ATCGCGTC,0.216
7,CACACGGA,0.0896
8,GGATGTTA,0.299
9,GTATTAGA,0.289
10,GTCGCGGA,-0.252
11,GCTTAACC,-0.00807
12,ATAACACG,0.461
13,AGCCTAAG,-0.223
14,AAACATCT,0.202
15,CCCTTAAC,-0.0469
16,AGATTCTA,0.0504
17,CCTTGTAG,0.195
18,ACGAGCCA,0.0562
19,GTTTCCCA,-0.0865
20,TCATGGAA,-0.157
21,GATTGTGC,0.0144
22,TGTGTTAA,0.471
23,TCTTTACA,0.445
24,CACCAGTA,-0.0753
25,AGCTCTAT,-0.102
